Test [1] addresses Tyrosine-protein kinase SYK (Homo sapiens) (UniProt P43405). To be noted: at 10 µM.
In test [2] the target is T1, Mitogen-activated protein kinase kinase kinase 7 (Homo sapiens) (UniProt O43318).
T1 sequence (whole entry): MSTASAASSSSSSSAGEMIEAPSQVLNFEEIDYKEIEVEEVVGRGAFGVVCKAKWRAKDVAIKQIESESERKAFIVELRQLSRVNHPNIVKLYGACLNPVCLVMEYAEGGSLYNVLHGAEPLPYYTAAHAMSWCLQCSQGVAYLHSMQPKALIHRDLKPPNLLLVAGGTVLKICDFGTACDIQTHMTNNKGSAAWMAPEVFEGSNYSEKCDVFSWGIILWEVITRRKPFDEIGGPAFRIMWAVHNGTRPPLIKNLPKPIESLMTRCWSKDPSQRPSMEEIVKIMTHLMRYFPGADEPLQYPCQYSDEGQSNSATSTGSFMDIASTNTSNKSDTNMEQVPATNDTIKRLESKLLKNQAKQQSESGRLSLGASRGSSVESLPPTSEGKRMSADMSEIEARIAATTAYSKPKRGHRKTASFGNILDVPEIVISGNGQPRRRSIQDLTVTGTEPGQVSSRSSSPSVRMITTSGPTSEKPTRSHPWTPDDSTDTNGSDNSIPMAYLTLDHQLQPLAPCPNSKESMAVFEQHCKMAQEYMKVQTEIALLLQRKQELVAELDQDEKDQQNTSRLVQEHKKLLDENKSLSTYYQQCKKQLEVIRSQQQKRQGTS
To be noted: at 1 µM.

For test [3], the target named is T1, Mitogen-activated protein kinase kinase kinase 7 (Homo sapiens). To be noted: at 10 µM.
For test [4], the target named is T2, Serine/threonine-protein kinase TAO1 (Homo sapiens) (UniProt Q7L7X3).
T2 sequence (whole entry): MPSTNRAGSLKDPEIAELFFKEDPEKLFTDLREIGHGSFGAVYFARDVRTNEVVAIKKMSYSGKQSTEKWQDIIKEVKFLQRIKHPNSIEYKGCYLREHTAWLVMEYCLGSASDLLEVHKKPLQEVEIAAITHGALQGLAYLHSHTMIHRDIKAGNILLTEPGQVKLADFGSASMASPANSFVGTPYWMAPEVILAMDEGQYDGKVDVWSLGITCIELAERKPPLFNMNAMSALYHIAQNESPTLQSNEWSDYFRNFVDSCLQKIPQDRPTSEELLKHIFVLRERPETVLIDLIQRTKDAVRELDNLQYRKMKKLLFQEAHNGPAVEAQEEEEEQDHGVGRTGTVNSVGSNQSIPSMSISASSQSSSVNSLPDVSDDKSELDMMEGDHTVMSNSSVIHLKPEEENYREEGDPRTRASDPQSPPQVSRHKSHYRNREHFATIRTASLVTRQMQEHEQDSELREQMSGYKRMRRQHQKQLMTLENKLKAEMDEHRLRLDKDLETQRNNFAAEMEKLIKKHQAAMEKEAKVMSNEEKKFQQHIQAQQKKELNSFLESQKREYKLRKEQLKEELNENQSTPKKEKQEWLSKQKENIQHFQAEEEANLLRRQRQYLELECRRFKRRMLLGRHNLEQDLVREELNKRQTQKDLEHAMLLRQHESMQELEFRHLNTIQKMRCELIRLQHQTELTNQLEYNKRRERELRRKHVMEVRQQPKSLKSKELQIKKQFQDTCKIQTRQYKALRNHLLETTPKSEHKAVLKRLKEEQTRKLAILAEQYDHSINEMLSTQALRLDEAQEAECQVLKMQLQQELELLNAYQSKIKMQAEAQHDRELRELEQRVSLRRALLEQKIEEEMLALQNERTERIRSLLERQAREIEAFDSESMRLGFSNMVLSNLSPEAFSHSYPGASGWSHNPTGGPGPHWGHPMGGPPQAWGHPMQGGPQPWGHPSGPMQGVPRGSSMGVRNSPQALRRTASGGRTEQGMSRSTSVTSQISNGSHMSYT
The conditions noted are these: at 1 µM.

Test [5] deals with T2, Serine/threonine-protein kinase TAO1 (Homo sapiens). The conditions noted are these: at 10 µM.
The target in test [6] is T3, Serine/threonine-protein kinase TAO2 (Homo sapiens) (UniProt Q9UL54).
T3 sequence (whole entry): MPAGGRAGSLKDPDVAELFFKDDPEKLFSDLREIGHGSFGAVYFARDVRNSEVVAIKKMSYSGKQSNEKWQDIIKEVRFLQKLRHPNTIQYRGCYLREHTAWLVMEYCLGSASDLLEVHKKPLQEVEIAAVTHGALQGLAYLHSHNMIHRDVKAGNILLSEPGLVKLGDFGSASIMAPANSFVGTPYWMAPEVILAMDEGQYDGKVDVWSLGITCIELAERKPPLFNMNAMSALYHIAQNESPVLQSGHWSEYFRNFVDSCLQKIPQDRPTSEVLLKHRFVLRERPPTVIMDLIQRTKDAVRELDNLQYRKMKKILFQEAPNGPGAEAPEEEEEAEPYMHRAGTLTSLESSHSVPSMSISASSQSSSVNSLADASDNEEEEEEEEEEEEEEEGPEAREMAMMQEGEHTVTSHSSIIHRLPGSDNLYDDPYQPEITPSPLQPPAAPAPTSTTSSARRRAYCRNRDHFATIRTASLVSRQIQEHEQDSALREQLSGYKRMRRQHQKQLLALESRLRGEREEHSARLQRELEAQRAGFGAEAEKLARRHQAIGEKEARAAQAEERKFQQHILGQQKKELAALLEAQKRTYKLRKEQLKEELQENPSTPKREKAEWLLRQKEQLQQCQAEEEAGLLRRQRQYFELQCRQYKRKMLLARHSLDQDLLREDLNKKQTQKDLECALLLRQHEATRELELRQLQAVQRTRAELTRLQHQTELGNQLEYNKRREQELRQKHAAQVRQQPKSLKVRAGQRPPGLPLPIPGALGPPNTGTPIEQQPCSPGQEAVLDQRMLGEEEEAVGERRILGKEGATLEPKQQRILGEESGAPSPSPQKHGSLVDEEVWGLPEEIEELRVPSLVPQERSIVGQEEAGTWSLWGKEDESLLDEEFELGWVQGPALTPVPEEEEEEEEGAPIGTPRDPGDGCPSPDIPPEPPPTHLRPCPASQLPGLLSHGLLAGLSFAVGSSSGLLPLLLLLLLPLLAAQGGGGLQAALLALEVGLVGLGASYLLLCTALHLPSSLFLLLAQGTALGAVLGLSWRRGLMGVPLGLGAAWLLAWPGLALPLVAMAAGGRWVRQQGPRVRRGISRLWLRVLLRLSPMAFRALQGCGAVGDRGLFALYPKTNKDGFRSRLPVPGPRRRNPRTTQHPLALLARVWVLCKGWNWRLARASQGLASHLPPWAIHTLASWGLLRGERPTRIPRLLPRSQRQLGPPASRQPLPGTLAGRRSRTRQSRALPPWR
To be noted: at 1 µM.

Test [7] addresses T3, Serine/threonine-protein kinase TAO2 (Homo sapiens). To be noted: at 10 µM.
For test [8], the target named is T4, Serine/threonine-protein kinase TAO3 (Homo sapiens) (UniProt Q9H2K8).
T4 sequence (whole entry): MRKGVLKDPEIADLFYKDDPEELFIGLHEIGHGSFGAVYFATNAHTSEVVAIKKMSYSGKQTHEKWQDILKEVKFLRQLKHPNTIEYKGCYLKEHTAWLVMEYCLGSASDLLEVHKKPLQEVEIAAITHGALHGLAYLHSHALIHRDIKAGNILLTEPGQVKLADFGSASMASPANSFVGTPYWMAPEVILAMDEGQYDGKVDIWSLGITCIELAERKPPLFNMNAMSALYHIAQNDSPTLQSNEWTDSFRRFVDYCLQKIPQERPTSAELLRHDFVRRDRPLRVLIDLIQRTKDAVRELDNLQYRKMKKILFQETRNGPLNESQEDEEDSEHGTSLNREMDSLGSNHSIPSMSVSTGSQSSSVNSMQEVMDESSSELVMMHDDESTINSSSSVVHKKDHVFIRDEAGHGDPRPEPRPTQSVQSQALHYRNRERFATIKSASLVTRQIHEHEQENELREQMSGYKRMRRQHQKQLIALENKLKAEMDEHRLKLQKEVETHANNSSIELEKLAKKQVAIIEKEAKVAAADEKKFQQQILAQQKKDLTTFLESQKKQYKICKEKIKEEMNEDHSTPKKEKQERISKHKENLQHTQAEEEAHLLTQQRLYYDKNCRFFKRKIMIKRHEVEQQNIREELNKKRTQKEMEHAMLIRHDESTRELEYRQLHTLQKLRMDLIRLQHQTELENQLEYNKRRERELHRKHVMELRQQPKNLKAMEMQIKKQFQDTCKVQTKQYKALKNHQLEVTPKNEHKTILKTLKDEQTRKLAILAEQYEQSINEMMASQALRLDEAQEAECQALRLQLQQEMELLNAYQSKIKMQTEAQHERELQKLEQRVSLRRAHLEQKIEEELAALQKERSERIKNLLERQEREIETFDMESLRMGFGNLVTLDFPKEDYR
The conditions noted are these: at 1 µM.

For the compound `O=C(c1cc2cc(O)ccc2[nH]1)c1cc2cc(O)ccc2[nH]1`, the residual activity in test [1] was 46%; in test [2], 62%; in test [3], 23%; in test [4], 70%; in test [5] it was 28%; in test [6] it was 80%. Further, the residual activity is 32% in test [7] and 66% in test [8].

Values taken from ChEMBL document CHEMBL2218924, “A broad activity screen in support of a chemogenomic map for kinase signalling research and drug discovery” (Biochem J, 2013).
